Results reported in PubChem BioAssay (Tox21).
Records with an inconclusive call do not appear. A call without a number means that no potency is given here. Active and inactive are the calls of the source. The call rests on the fitted dose curve.

Target: Beta-2 adrenergic receptor (Homo sapiens) (UniProt P07550)
Assay: Adrenergic beta2 receptor (ADRB2) small molecule agonists, cell-based qHTS assay (AID 1963593);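 further: CHO cells stably overexpressing human ADRB2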
Conditions: CHO-ADRB2 cells, cAMP HTRF, 30 min; series mostly up to 92.4 µM
Summary of the method: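 CHO cells stably over-expressing ADRB2 were plated overnight at 37C, then dosed with compounds plus a stimulation mix containing 100uM IBMX and 25uM Ro-20-1724 for 0.5hr at room temperature. cAMP was measured by HTRF competition, 1hr.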

Sequence of Beta-2 adrenergic receptor (Homo sapiens) (P07550 whole entry, looked up): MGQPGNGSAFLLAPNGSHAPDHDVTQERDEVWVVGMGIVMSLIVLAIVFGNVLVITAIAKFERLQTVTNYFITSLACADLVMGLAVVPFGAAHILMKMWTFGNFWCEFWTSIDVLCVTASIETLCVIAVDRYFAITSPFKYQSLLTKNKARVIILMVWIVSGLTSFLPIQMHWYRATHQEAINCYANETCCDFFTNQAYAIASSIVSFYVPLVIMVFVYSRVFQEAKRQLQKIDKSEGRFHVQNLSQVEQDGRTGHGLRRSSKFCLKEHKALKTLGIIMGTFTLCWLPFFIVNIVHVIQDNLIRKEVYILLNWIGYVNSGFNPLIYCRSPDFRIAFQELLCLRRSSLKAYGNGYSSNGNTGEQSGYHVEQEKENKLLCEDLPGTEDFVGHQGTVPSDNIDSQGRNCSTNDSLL

Row | Structure (SMILES) | Potency
1 | OC[C@H]1O[C@@H]2O[C@H]3[C@H](O)[C@@H](O)[C@@H](O[C@H]4[C@H](O)[C@@H](O)[C@@H](O[C@H]5[C@H](O)[C@@H](O)[C@@H](O[C@H]6[C@H](O)[C@@H](O)[C@@H](O[C@H]7[C@H](O)[C@@H](O)[C@@H](O[C@H]8[C@H](O)[C@@H](O)[C@@H](O[C@H]9[C@H](O)[C@@H](O)[C@@H](O[C@H]1[C@H](O)[C@H]2O)O[C@@H]9CO)O[C@@H]8CO)O[C@@H]7CO)O[C@@H]6CO)O[C@@H]5CO)O[C@@H]4CO)O[C@@H]3CO | inactive
2 | CCCCCCCCCCCCOC(C)=O | inactive
3 | S=C(S)NCCNC(=S)S | inactive
4 | C=Cc1ccc(C(C)(C)C)cc1 | inactive
5 | CCN[C@H]1C[C@H](C)S(=O)(=O)c2sc(S(N)(=O)=O)cc21 | inactive
6 | O=c1c2ccccc2oc2ccccc12 | inactive
7 | Nc1ncn([C@H]2C[C@H](O)[C@@H](CO)O2)c(=O)n1 | inactive
8 | CC(=O)Nc1ccc(S(=O)(=O)Cl)cc1 | inactive
9 | CC(C)(C)C(=O)CCc1ccc(Cl)cc1 | inactive
10 | CC(=O)NNC(C)=O | inactive
11 | O=[N+]([O-])c1ccc(Cl)cc1Cl | inactive
12 | OCC1CC=CCC1 (stereo not given) | inactive
13 | C=CCN(CC=C)CC=C | inactive
14 | O=C(Cl)c1c(Cl)cccc1Cl | inactive
15 | NCCCN(CCO)CCO | inactive
16 | CC1=C(C(=O)O)N2C(=O)[C@@H](NC(=O)[C@H](N)C3=CCC=CC3)[C@H]2SC1 | inactive
17 | C#CC(O)C(CC)CCCC (stereo not given) | inactive
18 | C=C1CCC2CC1C2(C)C (stereo not given) | inactive
19 | CC(C)CCOCc1ccccc1 | inactive
20 | CC1(C)C(=O)N(Cl)C(=O)N1Br | inactive

Row | Structure (SMILES) | Potency
21 | CCOc1ccc(OCC)c(Cl)c1 | inactive
22 | c1ccc(-c2nc[nH]c2-c2ccccc2)cc1 | inactive
23 | CCOc1ccc2nc(S(N)(=O)=O)sc2c1 | inactive
24 | O=C1CC[C@@H](C(=O)O)N1 | inactive
25 | CCCCC(CC)C(=O)OCCOCCOCCOCCOC(=O)C(CC)CCCC (stereo not given) | inactive
26 | O=C(O)CNC(=O)CNC(=O)CNC(=O)CSC(=O)c1ccccc1 | inactive
27 | CC(O)CC(C)O (stereo not given) | inactive
28 | Clc1sc(Cl)c(Cl)c1Cl | inactive
29 | C/C=C(\C)C(C)=O | inactive
30 | CC1=NN(c2cccc(S(=O)(=O)O)c2)C(=O)C1 | inactive
31 | C=CCOC(=O)c1ccc(C(=O)OCC=C)c(C(=O)OCC=C)c1 | inactive
32 | Cc1ccc(N)cc1S(=O)(=O)O | inactive
33 | CC(C)(CO)[N+](=O)[O-] | inactive
34 | C[Si](C)(C)O[Si](O)(O)O | inactive
35 | CC(Cc1ccccc1)(NC(=O)CN)c1ccccc1 (stereo not given) | inactive
36 | N[C@@H](CCC(=O)O)C(=O)O | inactive
37 | C=C(C)C1CC=C(C)C(=O)C1 (stereo not given) | inactive
38 | CC(CO)(CO)[N+](=O)[O-] | inactive
39 | NNC(=O)CP(=O)(c1ccccc1)c1ccccc1 | inactive
40 | C=CCCC(=O)O | inactive
